Beta cell apopt – inhibitors of cytokine-induced beta cell apoptosis, primary screen, luminescence. AID 435005, 2010. 0.8% of 300,000 active. INS-1E cytokine-induced death, ATP luminescence, 48 h; percent of positive-control rescue, neutral wells zero. protection from apoptosis, % (concentration not given with the values);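 active = Every replicate reaches about 75%, or at least half do and their mean reaches it too, limit read from the data; inconclusive = At least half of replicates reach the limit but their mean does not; inactive = Under half of replicates reach the limit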;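 also: 0% = cytokine-treated negative control wells and 100% = positive control rescue; higher means more ATP so stronger rescue from cytokine killing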
Calb FLC – C. albicans growth inhibition with fluconazole, primary screen, CaCi-2 strain, Alamar Blue fluorescence; C. albicans CaCi-2 (fluconazole-resistant clinical isolate) + fluconazole, 48 h; AID 1979, 2009; 0.57% of 300,000 active; growth inhibition, % (no concentration beside the values);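 active = growth inhibition above about 58% in most replicates, limit read from the data, passing the limit was not always enough; inconclusive = exactly half the replicates above a set limit; inactive = most replicates below a set limit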;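 also: all wells also contain fluconazole at 8 µg/ml as a sub-toxic cotreatment; 0% = median of DMSO wells and 100% = median of geldanamycin control wells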
PfHsp90 yeast 2 – growth inhibition of PfHsp90-expressing yeast, primary screen, antimalarial PfHsp90 inhibitor project, S. cerevisiae, BacTiter-Glo luminescence, single point, set 2; BacTiter-Glo ATP, 48 h; yeast lacking PDR1 and PDR3 efflux regulators; inhibition, % at 9.4 µM; 0.32% of 310,000 active; AID 504621, 2011;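 active = every replicate shows inhibition above about 80%, whatever the replicate mean, limit read from the data; inconclusive = mean inhibition reaches the set limit but some replicate falls short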;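 also: 0% = DMSO neutral controls and 100% = 20 µM radicicol positive controls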
Shn3 inh set2 – reduction of Shn3 3'UTR firefly luciferase signal, primary screen, Schnurri-3 inhibitor project, cell-based, Clone20 osteoblasts, set 2 | Clone20 osteoblast Shn3 3'UTR firefly luciferase, 24 h | inhibition, % at 12.5 µM | 0.52% of 360,000 active | AID 588674, 2011;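 active = mean inhibition of at least 75% with every replicate also reaching 75%; inconclusive = mean inhibition at least 75% but some replicate below; inactive = mean inhibition below 75%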;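 also: 0% = median of neutral control wells and 100% = pilot-screen positive control compound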
CSC inhib – cancer stem cell viability inhibitors, primary screen, luminescence; 1.1% of 300,000 active; AID 2717, 2010; inhibition, % at 7.5 µM; cancer stem cell-like cells viability; in the data active = inhibition above about 75%; inconclusive = no clear call, values can overlap the other calls; tested in HMLE shEcad cells
An asterisk follows results filed as active; ? = inconclusive; . = no result shown; + = active, no number; ! = a repeat was not active. Rows were chosen to be rich in hits. Some 2.2% of all compounds tested hit in one or more screens of this group.

SMILES	Beta cell apopt	Calb FLC	PfHsp90 yeast 2	Shn3 inh set2	CSC inhib
Cc1ccc(-c2[nH]ncc2/C=N/n2c(COc3ccccc3C)nc3ccccc3c2=O)cc1	93*	-20	-6	4	-8
Cc1ccc(NC(=S)NC(=O)c2ccc(F)cc2)cc1S(=O)(=O)Nc1ccccc1Cl	0	28	-2	-1	79*
COc1ccc(Cl)cc1NC(=O)C1CCN(C(=O)C2CC(=O)N(c3ccc(C)cc3)C2)CC1 (configuration not stated)	5	-2	-18	13	-35
Cc1ccc(C(=O)N/C(=C\c2ccc(-c3cccc([N+](=O)[O-])c3)o2)C(=O)NCCCN(C)C)cc1	7	1	4	12	12
COc1ccc(-c2sc3ccc(OC)cc3c2C#Cc2cncn2C)cc1	-7	.	-23	-3	.
CCCN(CC(=O)Nc1ccccc1OC)Cc1c(O)ccc2ccccc12	3	-5	-3	14	-12
O=C(c1ccccc1)c1cc(Cl)ccc1N1C(=O)C=CC1=O	.	.	107*	?	.
Cc1ccc(Oc2c(C(N)=O)cc([N+](=O)[O-])cc2[N+](=O)[O-])cc1	5	-7	2	93*	+
CCOc1ccc(S(=O)(=O)Nc2cccc(C(=O)NCCCn3ccnc3)c2)cc1	6	.	36	13	.
O=C(O)c1ccc(S(=O)(=O)/N=C2\C=C(Nc3ccccc3F)C(=O)c3ccccc32)cc1	99*	-7	24	?	104*
COc1cccc(-c2cc(C(=O)Nc3ccc4c(c3)OCO4)no2)c1	.	-8	3	-20	47
Oc1ccc2ccccc2c1C1Nc2cccc3cccc(c23)N1	12	38	-9	-3	27
CC1=CC(=O)C=C(C)C1=NOS(=O)(=O)c1ccccc1	.	5	106*	57	.
Oc1ccc(Cc2ccccc2)c2cccnc12	.	.	.	58	.
COc1cccc(C(=O)OCCN2CCOCC2)c1	0	2	4	-12	-14
O=C(OCc1ccccc1)N1CCC2CC1c1cc(N3CCN(S(=O)(=O)c4cccc5ccccc45)CC3)ccc12 (configuration not stated)	.	.	.	-5	.
Cc1cccc(NC(=O)CSc2n[nH]c(-c3ccncc3)n2)c1C	1	-2	4	17	1
Cc1ccc2c(c1)c(N=O)c(O)n2Cc1ccc(Cl)cc1	43	8	3	5	104*
O=C(Nc1ccc(N2CCN(Cc3ccccc3F)CC2)cc1)c1ccc([N+](=O)[O-])o1	48	1	13	64	103*
CC(=O)c1cccn1S(=O)(=O)c1ccccc1	-6	-5	-8	4	-16
Fc1ccc(Oc2nc(-c3ccccn3)nc3ccccc23)cc1	77*	-5	.	0	-7
CC1(NC(=O)Nc2cc([N+](=O)[O-])ccc2O)CCS(=O)(=O)C1 (configuration not stated)	4	.	7	-20	-8
Clc1cccc(CSc2nnc(-c3cccnc3)n2Cc2ccco2)c1	-7	25	.	8	-21
COC(=O)C1CCN(Cc2c(C(=O)N3C[C@@H](C)O[C@@H](C)C3)nc3ccc(Cl)cn23)CC1	-2	87*	2	-1	-6
CCCCn1c(N)c(N(CCOC)C(=O)c2cc(C)oc2C)c(=O)[nH]c1=O	-1	-1	12	-5	-11
SMILES	Beta cell apopt	Calb FLC	PfHsp90 yeast 2	Shn3 inh set2	CSC inhib
Cc1ccc(NC(=S)NCC23C=CC(O2)C2C(=O)N(c4ccc(C)cc4)C(=O)C23)cc1 (configuration not stated)	-13	-11	107*	30	-8
COc1cc2c(cc1NC(=O)Nc1ccc(C)cc1)oc1ccccc12	7	1	36	.	88*
CCN1C(=O)[C@H]2[C@@H](c3ccc(OC)cc3)N[C@]3(CCCN(Cc4ccc(OC)cc4)C3=O)[C@H]2C1=O	.	.	.	-5	.
COc1ccccc1N1CCN(C(=O)c2cc3cc(Cl)ccc3[nH]2)CC1	0	114*	-16	3	59
Oc1ccccc1-c1cc(C(F)(F)C(F)F)nc(-c2ccccc2)n1	-4	-3	19	-13	0
CC(C)(C)OC(=O)C(C1NC(C(=O)O)C(C)(C)S1)N1C(=O)c2ccccc2C1=O (configuration not stated)	.	.	2	16	.
CC1(C)[C@@H](O)CC[C@]2(C)C3C(O)C=C4[C@H]5C[C@@](C)(CO)CC[C@]5(C)CC[C@]4(C)[C@]3(C)CC[C@@H]12 (some centres not stated)	-1	7	-2	-16	126*
Cc1cccc(N2C(=O)C=CC2=O)c1	.	.	117*	38	.
N#CCC(=O)N/N=C/c1ccc(Cl)cc1	0	1	0	0	-7
Cc1ccc(-n2ncc(Br)c(Br)c2=O)cc1	.	97*	-23	96*	.
Cc1ccsc1C(=O)OCC(=O)Nc1sccc1C(N)=O	.	96*	.	-105	0
Cc1ccc(Cl)cc1N1CCN(Cc2nc3c(c(=O)[nH]c(=O)n3C)n2Cc2ccccc2F)CC1	-16	1	-17	14	118*
CN(C)CCOc1ccc(-c2c(-c3ccsc3)sc3ccccc23)cc1	1	.	24	-5	104*
COC(=O)C1=C(C(=O)OC)[C@@H]2N(Cc3ccccc3)c3ccccc3[C@@]23C[C@@H](C(=O)OC)N(C(=O)c2ccc(Br)cc2)C3=N1	0	4	-37	97*	-4
O=C(O)c1cn(-c2ccc(N3CCCC3)c(F)c2)c2c(F)c(F)c(F)cc2c1=O	6	3	106*	-10	-1
CCNC(=O)C1(C)CCCN(C(=O)/C=C/c2ccccc2)C1 (configuration not stated)	.	.	.	4	.
FC(F)(F)c1ccc(C2[C@H]3CN(Cc4cccnc4)[C@H](c4ccccc4)C34CC2(c2cccnc2)C4)cc1 (some centres not stated)	15	13	-1	12	102*
CC1CCCCN1S(=O)(=O)c1ccc(NC(=O)c2cccc(-n3cnnn3)c2)cc1 (configuration not stated)	-2	91*	0	4	.
COc1ccc2cc3[n+](cc2c1OC)CCc1cc2c(cc1-3)OCO2	79*!	71	-3	62	-4
Cc1ccc([C@@H]2CC(=O)[C@@H]3CN(S(=O)(=O)c4ccccc4C)[C@H](c4ccc(Cl)cc4)C[C@@H]3N2S(=O)(=O)c2ccc(C)cc2)cc1	.	.	.	91*	.
Nc1[nH]n2c(=O)cc(-c3ccccc3)nc2c1N=Nc1ccc(S(N)(=O)=O)cc1	4	51	-3	3	-8
Oc1ccc(O)c2c1C1c3ccccc3C2c2ccccc21	-13	78*	.	.	22
C=C1CC2(OC1=O)c1ccccc1CCc1ccccc12	.	.	-61	100*	.
CC(C)CCNc1nc(N)c([N+](=O)[O-])c(N2CCCCCC2)n1	26	-9	-33	87*	-6
O=C(CN1C(=O)/C(=C/c2ccccc2)SC1=S)NNC(=O)c1ccccc1O	5	84*	9	-1	-10
COc1ccc(C(=O)/C=C/c2ccc(N3CCCCC3)c([N+](=O)[O-])c2)c(OC)c1	-3	2	-27	-3	97*
CCOC(=O)c1cnc(-n2nc(C)cc2C)nc1NC1CCCC1	97*	-8	-35	?	-6
COc1ccc(CN(C(=O)/C=C/C(=O)c2ccc(OC)cc2O)C(C(=O)NC2CCCCC2)c2ccncc2)cc1 (configuration not stated)	2	0	-9	-2	-1
CCN(c1ccccc1)S(=O)(=O)c1ccc(C(=O)Nc2ccncc2)cc1	-9	-11	5	29	-14
